# Most compounds without a hit are left out; they make up all but 12% or so of the library.
# HP1b chromo inh – HP1-beta chromodomain-methylated histone interaction inhibition. P83916. AlphaScreen HP1-beta / biotin-H3K9me3 peptide binding. Potency, µM (top dose mostly 114 µM), for inactives: top-dose activity change, negative = inhibition, actives largely listed as inhibitors. 390,000 compounds, 0.56% hits; further: nearly all actives have a fitted effect of over 70% in size
#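 AlphaScreen: HP1-beta (50 nM) preformed 30 min with biotin-H3(1-18)K9me3 peptide (50 nM) in PBS pH 7.4, 0.01% Tween-20. Compound added for 30 min at RT, then streptavidin donor/nickel chelate acceptor beads (10 ug/mL) for 30 min.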
# BAZ2B inh – inhibitors of human BAZ2B bromodomain. Q9UIF8. AlphaScreen BAZ2B-H3K14Ac peptide displacement. Potency, µM (top dose mostly 114 µM), for the others: top-dose activity change, negative = inhibition, hits mostly inhibitors. 360,000 compounds, 4.4% hits. AID 504333; further: on the % scale 0 is the no-effect control and ±100 the full control effect; nearly all actives have a fitted effect of over 60% in size
#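 In this displacement format the biotinylated H3(5-23) peptide acetylated at Lys14 serves as ligand at 50 nM, with BAZ2B at 50 nM in PBS pH 7.4 containing 0.01% Tween-20. Donor and acceptor beads are 10 ug/mL final.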
# Sfp inh – Sfp phosphopantetheinyl transferase inhibition; Q9F4F7; Biochemical Sfp PPTase activity, qHTS; Potency, µM, for inactives: largest response in the series, negative = inhibition, hits mostly inhibitors; 310,000 compounds, 3.5% hits;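 further: the enzyme is Sfp with the accession as filed and its product quenches rhodamine fluorescence; 0% = enzyme reaction without inhibitor and -100% = no enzyme wells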
#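 After 15 min at room temperature with compound, 15 nM Sfp received 5 uM rhodamine-CoA plus 12.5 uM BHQ-2-ybbR (50 mM Hepes pH 7.6, 10 mM MgCl2). Rate came from the fluorescence difference over 30 min, ex 525/em 598 nm.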
# L3MBTL1 inh – blocks human L3MBTL1; Q9Y468; AlphaScreen L3MBTL1–H3K9me1 peptide binding; Potency, µM (top dose mostly 57.1 µM), for inactives: top-dose activity, negative = inhibition, usual class: inhibitors; 230,000 compounds, 0.66% hits; further: on the % scale 0 is the no-effect control and ±100 the full control effect; nearly all actives have a fitted effect of over 60% in size
# Target sequence (Q9Y468 whole entry, looked up): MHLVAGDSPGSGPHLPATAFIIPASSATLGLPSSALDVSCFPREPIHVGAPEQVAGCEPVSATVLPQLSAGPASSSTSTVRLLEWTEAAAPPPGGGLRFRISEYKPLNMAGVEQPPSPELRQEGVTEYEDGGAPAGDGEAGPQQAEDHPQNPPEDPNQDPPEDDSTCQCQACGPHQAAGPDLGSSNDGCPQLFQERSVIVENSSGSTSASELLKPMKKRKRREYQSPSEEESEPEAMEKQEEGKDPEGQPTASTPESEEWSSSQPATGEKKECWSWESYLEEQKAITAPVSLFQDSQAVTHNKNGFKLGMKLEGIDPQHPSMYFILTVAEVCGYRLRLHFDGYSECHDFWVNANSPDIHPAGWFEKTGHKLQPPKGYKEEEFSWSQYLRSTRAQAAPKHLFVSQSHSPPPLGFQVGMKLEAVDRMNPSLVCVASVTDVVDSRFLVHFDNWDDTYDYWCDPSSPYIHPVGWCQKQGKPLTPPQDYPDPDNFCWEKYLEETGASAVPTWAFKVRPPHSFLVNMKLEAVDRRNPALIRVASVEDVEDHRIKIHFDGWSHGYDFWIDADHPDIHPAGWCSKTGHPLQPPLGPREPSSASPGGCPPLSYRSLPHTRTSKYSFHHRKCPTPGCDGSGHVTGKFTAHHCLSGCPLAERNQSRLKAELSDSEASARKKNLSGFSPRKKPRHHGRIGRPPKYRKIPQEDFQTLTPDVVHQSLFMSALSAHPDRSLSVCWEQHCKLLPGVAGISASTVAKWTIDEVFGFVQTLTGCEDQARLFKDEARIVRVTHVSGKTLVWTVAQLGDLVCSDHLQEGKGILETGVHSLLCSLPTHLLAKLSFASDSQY
#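 AlphaScreen proximity signal between nickel-chelate acceptor and streptavidin donor beads (final 10 ug/mL) reports binding of 50 nM L3MBTL1 to 75 nM biotin-H3 K9me1 peptide; complex incubated with compounds 30 min at room temperature; cefsulodin titration as control.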
# G9a inh – G9a (human) methyltransferase inhibition | 350,000 compounds, 8.8% hits | AID 504332 | G9a H3K9 monomethylation, AlphaScreen, 2 h | Q96KQ7 | Potency, µM (top dose mostly 102 µM), inactives show at the highest dose activity, negative = inhibition, most hits filed as inhibitors; further: on the % scale 0 is the no-effect control and ±100 the full control effect; nearly all actives have a fitted effect of over 75% in size
#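 Methyltransferase reactions run at room temperature for 2 h (20 nM enzyme, 500 nM biotin-H3K9 peptide, 20 uM SAM) after a 15 min compound preincubation; product detected by AlphaScreen beads and anti-H3K9me1 antibody.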
# JMJD2A Tudor – inhibitors of human JMJD2A Tudor domain; AlphaScreen JMJD2A-Tudor / H3K4me3 peptide binding; 390,000 compounds, 4.4% hits; Potency, µM (titrated, usually from 114 µM), inactives show at the top dose activity change, negative = inhibition, most hits filed as inhibitors; O75164; further: on the % scale 0 is the no-effect control and ±100 the full control effect; nearly all actives have a fitted effect of over 50% in size
# * hit, by the source's call; ? = inconclusive; nt = not tested or not shown; ! = not confirmed by another sample; [ ] = remark or other dose. The call rests on the fitted dose curve; in most records, active means well fitted curve in the direction sought with a large enough effect; inconclusive means small, poorly fitted or top-dose-only effect, or another doubt; inactive means no such curve, though single readings can be large; an effect the other way counts as inactive or inconclusive. Potency means the concentration at half of the fitted maximal effect.
SMILES,HP1b chromo inh,BAZ2B inh,Sfp inh,L3MBTL1 inh,G9a inh,JMJD2A Tudor
O=c1[nH]cnc2c1sc1nc(-c3ccccc3)c3c(c12)CCCC3,31%,0%,-6%,11%,22%[59 µM],-6%
CC[C@@]1(C(=O)OC)N[C@H](CN(C)C(=O)Nc2ccc(Cl)cc2)[C@@H]2C(=O)N(Cc3ccccc3)C(=O)[C@@H]21,18%,nt,nt,4%,nt,-18%
CN(C(=O)CCc1ccccc1F)C1CCCN(Cc2ccccc2F)C1 (stereo unspecified),-4%,2%,8%,-8%[2.29 µM],-7%[0.501 µM],10µM*
COc1cc(OC)cc(C(=O)NCC2CCCN(Cc3ccc(SC)cc3)C2)c1 (stereo unspecified),18%,-6%,5%,3%,nt,-23%
CCc1ccccc1NC(=O)Cn1c(=O)oc2ccccc21,46%,1%,nt,nt,7%[59 µM],11%
O=c1nc(N/N=C/c2c[nH]c3ccccc23)cn[nH]1,21%,-3%,50µM*,nt,nt,-6%
COc1cccc(-c2nnc(NC(=O)CCS(=O)(=O)c3ccc(C)cc3)o2)c1,29%,-30%,nt,7%,7%,-23%
COC(=O)CSc1nc2sc3c(c2c(=O)n1-c1ccc(C)cc1)CC(C(C)C)OC3 (stereo unspecified),6%,2%,nt,nt,-38%[59 µM],-13%
O=C(NC1CCN(C(=S)NCCc2ccccc2)CC1)C1CCCCC1,36%,-3%,?,nt,30%,-11%
COc1ccc(/C=C2/SC(=O)N(CC(O)Cn3c4ccccc4c4ccccc43)C2=O)cc1 (stereo unspecified),-3%,-36%,10%,-8%,25%[59 µM],79µM*
O=C(O)Cc1ccc(NC(=S)Nc2ccc(Br)cc2Cl)cc1,42%,4%,?,8%,?,-2%
COC(=O)c1sc2nc(-c3ccco3)ccc2c1N,43%,-4%,8.9µM*,-2%,?,-6%
O=C1NN(c2cccc(Br)c2)C(=O)/C1=C\c1ccc(N2CCOCC2)cc1,5%,?,-2%,nt,79µM*,?
NC(=O)CC[C@@H]1NC(=O)C(Cc2ccc(O)cc2)NC(=O)c2cc([N+](=O)[O-])cc(F)c2NCCC[C@@H](C(N)=O)NC1=O (stereo partly specified),nt,?,-28%,1%,50µM*,nt
COc1ccccc1NC1=C(NC(C)=O)C(=O)c2ccccc2C1=O,50µM*,?,-97%,?,7.9µM*,?
Fc1ccc(C(c2ccc(F)cc2)N2CCN(C/C=C/c3ccccc3)CC2)cc1,10%,?,?,-17%,21µM*!,?
COCc1c(C(=O)OCC(=O)NCCc2ccc(S(N)(=O)=O)cc2)oc2ccccc12,20%,3%,nt,4%,-7%[2.33 µM],-2%
COc1cccc(/C=N/Nc2ccc(C(=O)O)cc2)c1O,30%,4%,-18%,nt,6%,-9%
COc1cccc(-c2nnc(NC(=O)c3ccc4ncsc4c3)o2)c1,25%,79µM*,-12%,24%,?,-20%
CCOC(=O)N1CCN(CCC(=O)Nc2cc(C)ccc2C)CC1,?,-10%,1%,-3%,50µM*!,2%
CCOCC(=O)Nc1nnc(Cc2ccc(OC)c(OC)c2)s1,-19%,-16%,-3%,5%,16µM*,-16%
COc1ccc(N2CCN(CCC(N)=O)CC2)cc1,31%,-5%,9%,nt,15%[59 µM],-15%
CCn1c(SCC(=O)c2ccc3c(c2)OCCO3)nnc1C(C)C,-12%,0%,?,0%,45µM*,-16%
[O-][n+]1cccc2c(Br)cc(Br)c(O)c21,8%,nt,-20%,nt,50µM*,-27%
CC(C)Oc1cccc(C(=O)Nc2ncn[nH]2)c1,54%,50µM*,-7%,?,nt,-20%
SMILES,HP1b chromo inh,BAZ2B inh,Sfp inh,L3MBTL1 inh,G9a inh,JMJD2A Tudor
CO/N=C/c1ccc(N2CCN(C(=O)c3ccc(F)cc3)CC2)c([N+](=O)[O-])c1,-35%,?,?,-8%,45µM*,?
CCOC(=O)C1=C(COC(=O)CNS(=O)(=O)c2ccc(NC(C)=O)cc2)NC(=O)NC1C (stereo unspecified),30%,nt,nt,nt,nt,-3%
CC1CC(C)CN(C(=O)c2ccc3c(c2NCCO)C(=O)c2ccccc2C3=O)C1 (stereo unspecified),45µM*,?,-20%,nt,28µM*,14µM*
CCCN1CNc2c(c(=O)[nH]c(=S)n2CCc2cccs2)C1,29%,nt,nt,nt,nt,-5%
CC(C)OC(=O)CSc1nc(-c2ccc(F)cc2)nc2ccc(F)cc12,3%,2%,2%,-3%,21%,-15%
COc1ccc(OCC(O)CN2CC(C)OC(C)C2)cc1 (stereo unspecified),31%,4%,14%,53%,nt,-5%
CSc1ccccc1OCc1cc(C(=O)N2CCSCC2)no1,12%,5%,-1%,nt,?,-18%
COC(=O)c1c[nH]c(=S)n1Cc1ccccc1,18%[57 µM],nt,nt,nt,nt,2.8µM*
Cc1cc(C)c(-c2nc3ccccc3s2)[nH]1,-2%,-23%,-3%,nt,50µM*,-21%
CCN(C(=O)COC(=O)c1cc(=O)c2ccccc2o1)c1c(N)n(Cc2ccccc2)c(=O)[nH]c1=O,20%,8%,nt,2%,-44%,1%
COC(=O)N[C@@H](CCc1ccccc1)[C@]1(C(=O)OC)CCCC1=O,nt,nt,8%,nt,nt,nt
COc1ccc(OC)c(NC(=O)c2ccc(-c3nc(CSc4ccccc4)c(C)o3)cc2)c1,33%,?,nt,nt,?,-21%
CC1CCCN(S(=O)(=O)c2ccc(NC(=O)CNC3CCCC3)cc2)C1 (stereo unspecified),24%[57 µM],-3%,7%,nt,40µM*,-10%
Cc1ccc(C(=O)NC(=S)/C=C2\N(C)c3ccccc3C2(C)C)cc1,13µM*,13µM*,?,?,14µM*,22µM*
